These results are taken from PubChem BioAssay (NCATS).

Test [1] in a line: Validation screen for inhibitors of Lassa infection (AID 463096). Further: on the % scale 0 is the no-effect control and ±100 the full control effect.
Test [2] can be described thus: Inducers of the Endoplasmic Reticulum Stress Response (ERSR) in human glioma: Validation (AID 504836; active means well fitted curve in the direction sought with a large enough effect; an effect the other way counts as inactive or inconclusive; further: 0% is about no effect). In a few lines: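 ERSR induction read as luciferase luminescence (Bright-Glo, 10 min at room temperature) in stably transfected human U87-MG glioma cells exposed to compounds for 16 h, using GRP78 as sensor.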
Test [3] can be described thus: qHTS for Inhibitors of the Functional Ribonucleoprotein Complex (vRNP) of Lassa (LASV) Arenavirus: LASV Primary Screen - GLuc reporter signal (AID 1347082; calls by dose curve; tested in HEK293 reporter line; further: series mostly up to about 57 µM; on the % scale 0 is the no-effect control and ±100 the full control effect; nearly all actives have a fitted effect of over 60% in size). A general note: Quantitative high-throughput screening tests each substance at several concentrations.
Test [4] can be described thus: qHTS for Inhibitors of the Functional Ribonucleoprotein Complex (vRNP) of Lassa (LASV) Arenavirus: Viability assay - alamar blue signal for LASV Primary Screen (AID 1347083; calls by dose curve; tested in HEK293 reporter line; further: series mostly up to about 57 µM; on the % scale 0 is the no-effect control and ±100 the full control effect; nearly all actives have a fitted effect of over 80% in size).
Test [5] is described as follows: qHTS for Inhibitors of the Functional Ribonucleoprotein Complex (vRNP) of Lymphocytic Choriomeningitis Arenaviruses (LCMV): Viability assay - alamar blue signal for LCMV Primary Screen (AID 1347085; calls by dose curve; tested in HEK293 reporter line; further: series mostly up to about 57 µM; on the % scale 0 is the no-effect control and ±100 the full control effect; nearly all actives have a fitted effect of over 80% in size).
Test [6] has as its target Nucleoprotein (Lymphocytic choriomeningitis virus (strain Armstrong)) (UniProt P09992). The test is described as follows: qHTS for Inhibitors of the Functional Ribonucleoprotein Complex (vRNP) of Lymphocytic Choriomeningitis Arenaviruses (LCMV): LCMV Primary Screen - GLuc reporter signal (AID 1347086). Further: series mostly up to about 57 µM; on the % scale 0 is the no-effect control and ±100 the full control effect; nearly all actives have a fitted effect of over 70% in size.
Test [7] addresses Alpha-galactosidase (Coffea arabica) (UniProt Q42656). Description: Counterscreen for Glucocerebrosidase Inhibitors: qHTS Assay for Coffee Bean alpha-Galactosidase at pH 4.5 (AID 957; active means well fitted curve in the direction sought with a large enough effect; an effect the other way counts as inactive or inconclusive;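 further: series mostly up to about 77 µM; plate controls were enzyme alone for no effect and no enzyme for full effect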). In a few lines:
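Fluorogenic qHTS at pH 4.5 (citrate buffer with Tween-20): 2 nM enzyme, 80 uM 4-MU-alpha-galactoside substrate, compound titrated 0.7 nM to 77 uM, 20 min room temperature. Glycine/NaOH stop; 4-MU read Ex 365/Em 440; Hill-equation AC50 against no-enzyme and enzyme controls.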
On the technique in general: The purpose of a counterscreen is to sort out artefacts and off-target activity.

Test [8] shares this target. Description: Counterscreen for Glucocerebrosidase Inhibitors: qHTS Assay for Coffee Bean alpha-Galactosidase at pH 5.9 (AID 998; active means well fitted curve in the direction sought with a large enough effect; an effect the other way counts as inactive or inconclusive;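 further: plate controls were uninhibited enzyme for no effect and no-enzyme basal signal for full effect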). In a few lines:
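Fluorogenic 4-MU substrate hydrolysis, 80 uM substrate and 2 nM coffee bean alpha-galactosidase, pH 5.9 citrate buffer, 20 min at room temperature, then NaOH/glycine stop. Titration 0.7 nM–77 uM, normalized to no-enzyme and enzyme controls, AC50 via Hill equation.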

The target of test [9] is Chromobox protein homolog 1 (Homo sapiens) (UniProt P83916). Description: qHTS Validation Assay for Inhibitors of HP1-beta Chromodomain Interactions with Methylated Histone Tails (AID 488953; active means well fitted curve in the direction sought with a large enough effect; an effect the other way counts as inactive or inconclusive;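 further: loss of AlphaScreen luminescence from HP1-beta binding biotinylated H3K9me3 peptide; series mostly up to about 110 µM; on the % scale 0 is the no-effect control and ±100 the full control effect; nearly all actives have a fitted effect of over 50% in size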). The procedure, abridged: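 AlphaScreen proximity signal from streptavidin donor and nickel chelate acceptor beads (final 10 ug/mL) after 30 min dark incubation. Compounds had 30 min at room temperature with preformed complex of 50 nM HP1-beta and 50 nM b-H3(1-18)K9me3 in PBS pH 7.4 with 0.01% Tween-20.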

Test [10] has as its target Bile acid receptor (Homo sapiens) (UniProt Q96RI1). The test is described as follows: qHTS assay for small molecule agonists of farnesoid X receptor signaling (AID 588527).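 Further: series mostly up to about 77 µM; 0% = vehicle basal and 100% = reference agonist.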 As to conditions: HEK293T FXR-UAS-bla, beta-lactamase ratio, 16 h; activation: stronger effect = higher value. The procedure, abridged: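 Read-out: beta-lactamase reporter fluorescence with CCF4 substrate in GeneBLAzer FXR-UAS-bla HEK293T cells, after 16 h compound exposure at 37 C. Response scaled between DMSO basal (0%) and chenodeoxycholic acid at 100 uM (100%).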

The target of test [11] is Peroxisome proliferator-activated receptor delta (Homo sapiens) (UniProt Q03181). The test is described as follows: qHTS assay for small molecule agonists of peroxisome proliferator-activated receptor delta signaling (AID 588534).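 Further: 0% = DMSO basal wells and 100% = positive control agonist at 10 µM.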 In a few lines: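 Agonist-mode beta-lactamase reporter readout (CCF4 dye, 2 h at RT) after 18 h at 37 °C exposure to a titration; Hill-equation fitting gave EC50 and maximal response.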

The target of test [12] is Arylsulfatase A (Homo sapiens) (UniProt P15289). The test is described as follows: qHTS screen for enhancers of Arylsulfatase A (ASA1): LOPAC Validation Assay (AID 720538; active means well fitted curve in the direction sought with a large enough effect; an effect the other way counts as inactive or inconclusive). The procedure, abridged: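 MLD patient fibroblasts (SV40, ASA-I179S), 1536-well; adhere 6 hrs; cpd 48h, 37 degree C, 5% CO2; pNCS 0.5mM final in lysis buffer, 14h RT; stop 1N NaOH final; fluor. Ex525/Em598.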

Test [13] has as its target Tyrosyl-DNA phosphodiesterase 1 (Homo sapiens) (UniProt Q9NUW8). Description: Confirmation Assay for Inhibitors of Tyrosyl-DNA Phosphodiesterase (TDP1) (AID 489007; active means well fitted curve in the direction sought with a large enough effect; an effect the other way counts as inactive or inconclusive; further: potency means the concentration at half of the fitted maximal effect; nearly all actives have a fitted effect of over 40% in size). As to conditions: recombinant human TDP1 enzymatic activity, dose-response. In a few lines: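 AlphaScreen assay of tyrosine-FITC cleavage from a biotinylated DNA substrate (15 nM) by E. coli-expressed human Tdp1 (1 nM). Sequence: compound preincubation 15 min, reaction 5 min, bead detection 10 min, all at room temperature. No-enzyme wells give maximum signal.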

The nature of test [14]: Validation screen for small molecules that induce genotoxicity in human embryonic kidney (HEK293T) cells expressing luciferase-tagged ELG1 (AID 493106; active means well fitted curve in the direction sought with a large enough effect; an effect the other way counts as inactive or inconclusive; further: 0% is about no effect). The procedure, abridged:
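ELG1-luciferase reporter readout (ONE-Glo, 30 min, room temperature) after 16 hr compound treatment at 37 °C of HEK293T cells at 2,000 per well. Rising luminescence flags genotoxic stress.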

A number with no mark means an inactive call. Records with an inconclusive call do not appear. The source made the active and inactive calls. Unless noted, the call rests on the fitted dose curve.

Nucleoprotein (Lymphocytic choriomeningitis virus (strain Armstrong)), sequence (P09992 whole entry, looked up): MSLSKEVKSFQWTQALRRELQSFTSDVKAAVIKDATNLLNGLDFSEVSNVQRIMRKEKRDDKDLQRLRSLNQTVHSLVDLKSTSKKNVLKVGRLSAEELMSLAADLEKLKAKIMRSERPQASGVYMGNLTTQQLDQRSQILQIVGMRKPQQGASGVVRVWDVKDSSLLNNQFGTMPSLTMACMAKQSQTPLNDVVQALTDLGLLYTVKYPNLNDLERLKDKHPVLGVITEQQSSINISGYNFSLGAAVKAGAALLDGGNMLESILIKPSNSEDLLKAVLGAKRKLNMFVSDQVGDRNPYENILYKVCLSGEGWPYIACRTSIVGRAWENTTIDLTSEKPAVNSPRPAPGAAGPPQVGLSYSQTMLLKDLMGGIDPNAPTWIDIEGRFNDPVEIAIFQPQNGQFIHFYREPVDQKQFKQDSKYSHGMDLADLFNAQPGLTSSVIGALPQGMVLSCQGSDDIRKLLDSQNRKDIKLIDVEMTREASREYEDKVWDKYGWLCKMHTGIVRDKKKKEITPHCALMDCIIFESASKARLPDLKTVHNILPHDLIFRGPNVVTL
Alpha-galactosidase (Coffea arabica), sequence (Q42656 whole entry, looked up): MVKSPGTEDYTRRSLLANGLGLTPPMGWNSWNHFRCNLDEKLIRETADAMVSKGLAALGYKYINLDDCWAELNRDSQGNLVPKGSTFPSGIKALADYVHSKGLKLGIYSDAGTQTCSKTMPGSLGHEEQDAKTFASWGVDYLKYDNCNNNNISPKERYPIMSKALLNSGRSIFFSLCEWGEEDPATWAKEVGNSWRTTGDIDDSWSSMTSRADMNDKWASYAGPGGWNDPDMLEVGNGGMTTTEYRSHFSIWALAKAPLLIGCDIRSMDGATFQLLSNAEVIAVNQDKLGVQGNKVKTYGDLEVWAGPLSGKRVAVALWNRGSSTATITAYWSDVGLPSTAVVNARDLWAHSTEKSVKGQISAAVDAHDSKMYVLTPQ
Bile acid receptor (Homo sapiens), sequence (Q96RI1 whole entry, looked up): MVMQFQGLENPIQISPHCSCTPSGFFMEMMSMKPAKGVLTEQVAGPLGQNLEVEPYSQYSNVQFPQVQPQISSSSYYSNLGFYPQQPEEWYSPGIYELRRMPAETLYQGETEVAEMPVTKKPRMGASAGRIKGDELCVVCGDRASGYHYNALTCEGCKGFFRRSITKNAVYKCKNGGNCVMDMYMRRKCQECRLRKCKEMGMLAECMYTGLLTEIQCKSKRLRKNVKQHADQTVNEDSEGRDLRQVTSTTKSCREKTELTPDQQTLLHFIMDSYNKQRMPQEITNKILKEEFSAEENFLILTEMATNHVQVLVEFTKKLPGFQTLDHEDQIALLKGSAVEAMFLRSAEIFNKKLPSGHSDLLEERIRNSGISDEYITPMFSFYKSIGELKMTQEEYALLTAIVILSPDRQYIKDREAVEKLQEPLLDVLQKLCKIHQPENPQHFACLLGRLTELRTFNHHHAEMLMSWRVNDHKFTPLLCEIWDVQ
Tyrosyl-DNA phosphodiesterase 1 (Homo sapiens), sequence (Q9NUW8 whole entry, looked up): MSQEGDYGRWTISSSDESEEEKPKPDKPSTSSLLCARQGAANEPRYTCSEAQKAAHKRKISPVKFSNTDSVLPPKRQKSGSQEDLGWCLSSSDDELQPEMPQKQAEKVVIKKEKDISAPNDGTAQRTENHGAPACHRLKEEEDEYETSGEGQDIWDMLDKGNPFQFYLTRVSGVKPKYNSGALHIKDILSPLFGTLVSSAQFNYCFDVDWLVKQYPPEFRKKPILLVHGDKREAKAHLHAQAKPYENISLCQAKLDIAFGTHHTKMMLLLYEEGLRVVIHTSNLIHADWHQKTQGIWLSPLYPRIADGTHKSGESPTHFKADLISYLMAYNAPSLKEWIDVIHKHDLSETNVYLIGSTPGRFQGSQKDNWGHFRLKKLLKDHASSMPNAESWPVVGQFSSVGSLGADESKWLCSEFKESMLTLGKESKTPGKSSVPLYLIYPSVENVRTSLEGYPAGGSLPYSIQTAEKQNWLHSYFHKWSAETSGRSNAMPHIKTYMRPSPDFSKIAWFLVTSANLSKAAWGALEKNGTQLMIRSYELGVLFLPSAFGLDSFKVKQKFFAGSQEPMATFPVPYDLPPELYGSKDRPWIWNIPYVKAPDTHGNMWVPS
Peroxisome proliferator-activated receptor delta (Homo sapiens), sequence (Q03181 whole entry, looked up): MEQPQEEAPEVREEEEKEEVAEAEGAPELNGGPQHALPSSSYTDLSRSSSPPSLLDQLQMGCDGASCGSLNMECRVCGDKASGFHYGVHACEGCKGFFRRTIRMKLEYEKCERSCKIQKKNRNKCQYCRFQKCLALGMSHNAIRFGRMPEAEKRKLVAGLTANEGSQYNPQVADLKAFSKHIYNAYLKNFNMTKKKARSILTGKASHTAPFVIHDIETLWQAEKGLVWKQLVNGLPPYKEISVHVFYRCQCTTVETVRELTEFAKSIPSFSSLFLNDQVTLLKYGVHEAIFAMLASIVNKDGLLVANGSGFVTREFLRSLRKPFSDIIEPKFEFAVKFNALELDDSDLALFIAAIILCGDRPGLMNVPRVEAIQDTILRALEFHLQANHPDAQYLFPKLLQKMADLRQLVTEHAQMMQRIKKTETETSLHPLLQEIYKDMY
Arylsulfatase A (Homo sapiens), sequence (P15289 whole entry, looked up): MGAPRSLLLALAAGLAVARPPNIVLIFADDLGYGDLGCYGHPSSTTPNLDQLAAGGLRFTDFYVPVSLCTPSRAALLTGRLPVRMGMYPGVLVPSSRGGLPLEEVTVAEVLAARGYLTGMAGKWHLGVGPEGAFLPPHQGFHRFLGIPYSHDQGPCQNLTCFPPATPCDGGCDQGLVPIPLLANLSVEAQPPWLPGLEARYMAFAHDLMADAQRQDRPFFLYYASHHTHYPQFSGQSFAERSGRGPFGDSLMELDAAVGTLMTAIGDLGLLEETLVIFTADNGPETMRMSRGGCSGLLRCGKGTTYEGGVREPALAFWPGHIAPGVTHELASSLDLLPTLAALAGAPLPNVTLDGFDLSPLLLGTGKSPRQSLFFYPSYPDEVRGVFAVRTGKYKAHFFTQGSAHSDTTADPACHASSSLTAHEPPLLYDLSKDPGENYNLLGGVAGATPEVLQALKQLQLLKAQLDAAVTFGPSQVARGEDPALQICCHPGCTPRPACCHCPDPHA
Chromobox protein homolog 1 (Homo sapiens), sequence (P83916 whole entry, looked up): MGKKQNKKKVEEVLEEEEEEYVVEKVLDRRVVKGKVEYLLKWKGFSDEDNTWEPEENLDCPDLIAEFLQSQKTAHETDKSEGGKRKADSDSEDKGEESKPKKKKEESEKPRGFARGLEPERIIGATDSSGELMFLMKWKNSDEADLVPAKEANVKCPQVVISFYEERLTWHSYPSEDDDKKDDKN

With `O=C(O)C1CN(CCCP(=O)(O)O)CCN1` (stereo unspecified), the Potency result in [1], in test [3], in [4], in test [5] and in [6] was “inactive” each time. Besides, in test [2], the compound was called inactive.

On to `CCCC[C@@]1(C2CCCC2)Cc2cc(OCC(=O)O)c(Cl)c(Cl)c2C1=O`, for which the Potency result in test [1], in [3], in [4], in [5] and in [6] was “inactive” each time. In addition, the compound was classed as inactive in test [2].

As for `O=C(O)/C=C/C(O)c1ccc(Cl)cc1` (stereo unspecified), the Potency entry in test [1], in test [3], in test [4], in test [5] and in test [6] was “inactive” each time. In test [2], the call was inactive.

As to `Cc1cccc(C)c1OCC(N)C(C)C` (stereo unspecified), the Potency entry in [1], in test [3], in [4], in test [5] and in test [6] was “inactive” each time. In addition, the outcome in [2] was inactive.

`CC(=O)C(C)=O`: the call in test [7], in test [8] and in test [2] was inactive. The Potency entry in test [1], in test [9], in test [11], in test [12], in [3] and in [4] was “inactive” throughout. The Potency result in [5] and in [6] was “inactive” each time. For the same compound, in [10], the activation is 0.539%.

In the case of `NC1C=CC=C(C(=O)O)C1` (stereo unspecified), the Potency result in test [1], in [3], in [4], in test [5] and in test [6] was “inactive” throughout. Also, the Potency in [13] is 1120 nM (active). Also, the outcome in test [14] and in test [2] was inactive.

`NCC(O)c1ccc(O)c(O)c1` (stereo unspecified): the Potency result in test [1], in test [3], in [4], in test [5] and in test [6] was “inactive” in each case. Further, the compound was classed as inactive in test [2].

`O=C1O/C(=C/Br)CCC1c1cccc2ccccc12` (stereo unspecified): the Potency entry in test [1], in test [3], in [4], in test [5] and in test [6] was “inactive” throughout. For the same compound, in test [2], the call was inactive.

As to `COC(=O)C(N)Cc1ccc(Cl)cc1` (stereo unspecified), the Potency result in test [1], in test [3], in test [4], in test [5] and in test [6] was “inactive” throughout. For the same compound, the result in test [2] was inactive.

For the compound `C#CCN1C(C)=C(C(=O)OC)C(c2cccc([N+](=O)[O-])c2)C(C(=O)OCC)=C1C` (stereo unspecified), the Potency result in test [1], in [3], in test [4], in test [5] and in test [6] was “inactive” in each case. For the same compound, in test [2], the result was inactive.

Turning to `NC1CONC1=O` (stereo unspecified), the Potency result in [1], in [3], in test [4], in test [5] and in test [6] was “inactive” in each case. Besides, the result in test [2] was inactive.

Regarding `CCCN(CCc1ccccc1)C1CCc2c(O)cccc2C1` (stereo unspecified), the Potency entry in [1], in [3], in [4], in [5] and in test [6] was “inactive” throughout. Also, in [2], the compound was called inactive.

`CN(C)CCC(c1ccc(Cl)cc1)c1ccccn1` (stereo unspecified): the Potency result in test [1], in test [3], in test [4], in test [5] and in [6] was “inactive” throughout. Besides, in test [2], the result was inactive.
